Test results taken from PubChem BioAssay (NCI).
Compounds without any hit were thinned out: in the full panel of roughly 83,000, 20% have a hit.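 Interpretation: 100, growth as untreated; towards 0, rising growth inhibition; 0, no net growth; 0 to -100, cell death. Compounds scoring below 10 were considered active.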 A number with no mark means an inactive call. Active and inactive are the calls of the source.

What follows are compounds tested on EKVX NSCLC (assay: NCI-60 one-dose screen, 48 h (100 = growth as untreated, 0 = no growth, -100 = all killed)). Details: 10 µM unless noted.
Description: Growth inhibition of the EKVX human Non-Small Cell Lung tumor cell line is measured as a screen for anti-cancer activity. Cells are grown in 96 well plates and exposed to the test compound for 48 hours. Compounds are tested at a single concentration, which is 10^-5 M for most compounds. The reported endpoint is percent growth (GI% or GIPRCNT), where numbers from 0 - 100% represent growth inhibition, and numbers from -100% - 0 represent cell death. For example, a value of 40 represents 60% growth inhibition. A value of 0 means no net growth occurred over the course of the experiment. A value of -40 indicates 40% of cells at the beginning of the experiment died by the end of the experiment. A value of -100 means all cells are dead at the end of the experiment.
NCI-60 Human Tumor Cell Lines Screen was performed using the standard one-dose NCI protocol, which is described in more detail at https://dtp.cancer.gov/discovery_development/nci-60/default.htm.
Compounds with GIPRCNT values below 10 were considered active. Activity score was based on GIPRCNT using the following formula: […]
Score is 0 for GIPRCNT values of 100 or above, 50 for GIPRCNT values of 0, and 100 for GIPRCNT values of -100.

Row | Compound | growth
1 | CC12CCC(O)CC1=CCC1C2CCC2(C)C3=NN=CC3CC12 (stereo not given) | 81.9%
2 | O=C(CBr)c1ccc(OC(=O)c2ccccc2)cc1 | 118%
3 | COc1ccc(C(OCC2OC(n3ccc(NC(=O)c4ccccc4)nc3=O)C(O)C2O)(c2ccccc2)c2ccccc2)cc1 (stereo not given) | 38.4%
4 | O=C(OC12CC3CC(CC(C3)C1)C2)c1ccc(NCc2cc(O)ccc2O)cc1 | -67.9% (active)
5 | CCCOS(=O)(=O)c1ccccc1 | 110%
6 | CN(C)c1ccc(/C=C/c2sc3ccc4ccccc4c3[n+]2C)cc1 | -13.6% (active)
7 | Cn1ccc(=Nc2ccc(NC(=O)c3ccc(N=c4ccn(C)c5ccc([N+](=O)[O-])cc45)cc3)cc2)cc1 | 77.5%
8 | CCOC(=O)c1cc(CC)sc1NC(=O)CC(C)=O | 51%
9 | O=C(c1ccccc1)C(Br)[N+](=O)[O-] (stereo not given) | 96.5%
10 | CCN(CC)CC(O)c1cc(-c2ccc(Cl)cc2)nc2cc(Cl)ccc12 (stereo not given) | 60.5%
11 | OC(c1cc2ccc(C(F)(F)F)cc2c2cc(C(F)(F)F)ccc12)C1CCCCN1 (stereo not given) | -96.7% (active)
12 | O=[N+]([O-])c1ccc(C(Br)c2ccc([N+](=O)[O-])cc2)cc1 | 109%
13 | NC(=S)Nc1ccc2c(c1)Cc1ccccc1-2 | 67.1%
14 | COc1cc([C@@H]2c3cc4c(cc3[C@H](OC3OC5COC(c6ccccc6)OC5C(O)C3O)[C@H]3COC(=O)[C@H]23)OCO4)cc(OC)c1OC (stereo not given in full) | 74.7%
15 | CN(C)c1ccc2cc3c(cc2c1)Oc1ccccc1N3.[Cl][Zn][Cl] | 89.9%
16 | Cc1ccc(/C=C2\CNC/C(=C\c3ccc(C)cc3)C2=O)cc1 | -67.4% (active)
17 | NC(=S)N/N=C\c1nccc2c(C(F)(F)F)cccc12 | 1.87% (active)
18 | C[n+]1ccccc1C[n+]1ccccc1 | 113%
19 | O=C(O)c1cc2c(s1)C(=O)c1sccc1C2=O | 101%
20 | c1ccc(-c2cc3cc4ccccc4cn3c2)cc1 | 85.3%

Row | Compound | growth
21 | COc1ccc2c(c1OC)OCC(CN(C)C)C2=O (stereo not given) | 99.4%
22 | O=C1c2ccccc2Cc2cccc(Cl)c21 | 104%
23 | CN1CSC(=S)N(Cc2ccccc2)C1 | 118%
24 | O=C(CCl)N1c2ccccc2Sc2c1ccc1ccccc21 | 96.1%
25 | S=C(S)OCN1CCOCC1 | 97.4%
26 | CCC1C[N+]2=C(c3cc(OC)c(OC)cc3CC2)c2c1cc1n2CCc2cc(OC)c(OC)cc2-1 (stereo not given) | 57.9%
27 | S=C(SSC(=S)N1CCOCC1)N1CCOCC1 | 95.3%
28 | OC(CSc1ccccc1)CN1CCN(c2ccc(Cl)cc2)CC1 (stereo not given) | 95.2%
29 | NNc1ccc(Cl)cc1Cl | 81.1%
30 | CN(C)CC(C)(CN(C)C)C(=O)/C=C/c1c(Cl)cccc1Cl | 5.55% (active)
31 | COc1cc(/C=C2\SC(=S)N(/C=C/c3nc4ccccc4[nH]c3=O)C2=O)cc(OC)c1OC | 84.6%
32 | O=C1Nc2ccc(Br)cc2C1=O | 101%
33 | C/C(=N\NC(=S)N1CC2CCC(CC2)C1)c1ccccn1 | -6.66% (active)
34 | O=C1C(=O)c2cc([N+](=O)[O-])ccc2-c2ccccc21 | -88.8% (active)
35 | CCc1cccc(CC)c1N1C(=O)C=CC1=O | 113%
36 | CCCCCCCCCCCC[n+]1ccccc1 (tested in a mixture with another compound) | -20.5% (active)
37 | Oc1ccc(Cl)cc1Cc1cc(Cl)ccc1O | 60.9%
38 | CCc1oc2ccccc2c1C(=O)c1cc(Br)c(O)c(Br)c1 | 73.6%
39 | Cc1ccc(N2C(=O)C=CC2=O)cc1 | 116%
40 | Cc1cc(I)nc2ccccc12 | 101%
